Compound activity from PubChem BioAssay.
In the library only some 15% were active in any assay of this set; here they are far more common.
TDP1 cell CPT – qHTS for Inhibitors of human tyrosyl-DNA phosphodiesterase 1 (TDP1): qHTS in cells in presence of CPT. chicken DT40 Tdp1-/-;hTDP1 cells + 20 nM CPT, ATP luminescence, 48 h. Potency, µM (top dose mostly 46.2 µM), for the others: top-dose activity change, negative = growth inhibition, most hits filed as inhibitors. 420,000 tested, 12% active; also: nearly all actives have a fitted effect of over 55% in size
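Chicken DT40 Tdp1-/- cells stably complemented with human TDP1 were seeded at 400 cells/well in medium containing 20 nM camptothecin, exposed to pin-transferred compounds, and grown at 37 °C for at least 48 hr. Viability was read as ATP luminescence.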
ALOX12 inh – Primary qHTS assay for inhibitors of human arachidonate 12S-lipoxygenase (ALOX12): Round 2 | Polyunsaturated fatty acid lipoxygenase ALOX12 (Homo sapiens), P18054 | purified 12hLO, xylenol orange hydroperoxide absorbance | Potency, µM (titrated, usually from 108 µM), inactives show top-dose activity change, negative = inhibition, hits mostly inhibitors | 580,000 tested, 1.1% active | AID 1671190, 2021
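Purified human 12hLO (150 nM final) in 25 mM Hepes, 0.01% Triton X-100, pH 7.0 was preincubated 15 min at room temperature with compound. Then 40 uM arachidonic acid was added, 30 min. Hydroperoxide was read by Fe-XO absorbance ratio 573/405 nm.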
ELG1 repair inh – qHTS screen for small molecules that inhibit ELG1-dependent DNA repair in human embryonic kidney (HEK293T) cells expressing luciferase-tagged ELG1; Potency, µM (highest dose often 46.1 µM), inactives show at the highest dose activity change, negative = inhibition, usual class: inhibitors; 330,000 tested, 2.3% active; HEK293T ELG1-luciferase reporter, luminescence, 16 h; DNA damage induced by 5-fluorouridine; also: nearly all actives have a fitted effect of over 55% in size
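Reporter activity after DNA damage by 5-fluorouridine is monitored. Compound-treated cells incubate 16 hr at 37 °C, then ONE-Glo is added for 30 min before luminescence reading.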
DT40 TDP1 no CPT – qHTS for Inhibitors of human tyrosyl-DNA phosphodiesterase 1 (TDP1): qHTS in cells in absence of CPT; Potency, µM (top dose mostly 46.2 µM), without a hit: top-dose activity change, negative = growth inhibition, actives largely listed as inhibitors; DT40 Tdp1-/- hTDP1 cells, no CPT, ATP luminescence, 48 h; 420,000 tested, 15% active; also: nearly all actives have a fitted effect of over 55% in size
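Readout: luminescence from CellTiter-Glo after 30 min in the dark at RT. Cells: DT40 Tdp1-/- with stable hTDP1, 400/well. Exposure: compounds alone, ≥48 hr, 37 °C.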
RORg inh – qHTS for inhibitors of ROR gamma transcriptional activity. Drosophila S2 Gal4-RORgamma UAS-luciferase reporter, 20 h. Nuclear receptor ROR-gamma (Mus musculus), P51450. Potency, µM (doses to about 53.6 µM), inactives show top-dose activity change, negative = inhibition, hits mostly inhibitors. 310,000 tested, 5.4% active; also: nearly all actives have a fitted effect of over 60% in size
Target sequence (P51450 whole entry, looked up, the tested form may be a part): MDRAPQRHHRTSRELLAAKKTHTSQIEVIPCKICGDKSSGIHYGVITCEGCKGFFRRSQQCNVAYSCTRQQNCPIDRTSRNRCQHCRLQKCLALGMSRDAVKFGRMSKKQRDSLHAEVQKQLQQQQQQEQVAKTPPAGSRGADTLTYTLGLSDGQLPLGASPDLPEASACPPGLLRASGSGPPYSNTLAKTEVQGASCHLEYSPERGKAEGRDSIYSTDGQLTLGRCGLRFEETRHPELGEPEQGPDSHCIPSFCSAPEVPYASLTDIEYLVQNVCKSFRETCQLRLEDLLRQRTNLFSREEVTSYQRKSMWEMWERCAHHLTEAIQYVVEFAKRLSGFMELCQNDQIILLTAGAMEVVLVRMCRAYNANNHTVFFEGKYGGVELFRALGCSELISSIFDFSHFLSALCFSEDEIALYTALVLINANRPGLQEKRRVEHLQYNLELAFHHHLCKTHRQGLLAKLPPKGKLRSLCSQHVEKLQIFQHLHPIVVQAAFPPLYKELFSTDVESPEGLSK
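ROR gamma transcriptional activity was tracked as Gal4-UAS luciferase output in stably transfected Drosophila Schneider cells, with compound added 1 hr before 700 uM copper sulfate induction and a 20 hr ambient-temperature incubation.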
Gal4-VP16 FLuc – VP16 counterscreen qHTS for inhibitors of ROR gamma transcriptional activity. 310,000 tested, 3.5% active. Potency, µM (series often up to 53.6 µM), for inactives: top-dose activity, negative = inhibition, usual class: inhibitors. Drosophila S2 Gal4-VP16 UAS-luciferase, luminescence, 20 h. AID 2546, 2010;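 also: Gal4-VP16 expression switched on by copper sulfate through the metallothionein promoter; nearly all actives have a fitted effect of over 50% in size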
Starred values were filed as active, the others as inactive; i = inactive; ? = inconclusive; . = no result shown; [ ] = dose if it differs, or a comment. Calls follow the shape of the dose curve; as a rule, active = well fitted curve in the direction sought with a large enough effect; inconclusive = small, poorly fitted or top-dose-only effect, or another doubt; inactive = no such curve, though single readings can be large; an effect the other way counts as inactive or inconclusive. % is scaled to controls: 0 for no effect and ±100 for the full control effect; potency is read from the fitted curve at half-maximal effect.

SMILES	TDP1 cell CPT	ALOX12 inh	ELG1 repair inh	DT40 TDP1 no CPT	RORg inh	Gal4-VP16 FLuc
Cc1c(Cl)cccc1NC(=O)CCS(=O)(=O)c1cccc2nsnc12	14.6µM*	-19.6%	.	?	.	.
COc1cccc(CNC(=O)Cn2nc(C)c3sc4ccccc4c3c2=O)c1OC	-12.4%	-20.3%	.	-13.1%	.	.
O=C(CC1C(=O)N(C2CCCC2)c2nc3ccccc3n21)Nc1ccc2c(c1)OCO2 (configuration not stated)	.	-16.8%	.	.	.	.
CCC(CO)[n+]1c(C)cc(/C=C2\Sc3ccccc3N2Cc2ccccc2)cc1C (configuration not stated)	2.31µM*	50.1µM*	?	2.31µM*	?	7.08µM*
CCOC(=O)C1(CCOc2ccccc2)CCN(Cc2cc(OC)c3c(c2)OCO3)CC1	20.6µM*	-0.7%	?	11.6µM*	43.7%	-4.8%
CC[C@H](C(=O)[C@H](C)[C@H](O)[C@H](C)CCc1ccc(C)c(O)c1C(=O)O)[C@H]1O[C@](CC)([C@@H]2CC[C@@](O)(CC)[C@H](C)O2)C[C@H]1C	.	.	.	.	?	6.31µM*
Cc1nc(C)c(C(=O)N2C[C@@H](Oc3ccccc3)C[C@H]2C(=O)NC2CC2)s1	.	12.5%	.	.	.	.
CCOC(=O)Cn1nnnc1C(CC)N(Cc1cccs1)Cc1cc2cc(C)ccc2[nH]c1=O (configuration not stated)	?	0.0%	-13.5%	?	31.7%	1.8%
COc1cc(-c2cnc3c(NC=O)cc(-c4cccc(NC(C)=O)c4)cn23)cc(OC)c1OC	0.517µM*	-1.6%	.	0.517µM*	.	.
N#CCC(=O)N/N=C/c1cn(Cc2ccc(Cl)c(Cl)c2)c2ccccc12	-27.7%	111.2%	8.7%	?	-36.8%	?
CC(C)CNC(=O)c1ccc(COc2ccc(Cl)cc2Cl)o1	14.6µM*	0.0%	9.6%	20.6µM*	40.1%	-1.7%
CCOC(=O)C1=CCN(S(=O)(=O)c2ccc(C)cc2)C1c1ccc(C(C)C)cc1 (configuration not stated)	18.4µM*	-15.9%	.	18.4µM*	.	.
CN(C)C(=O)c1ccc(NC(=O)Cn2nc(-c3ccc(Cl)cc3)c3ccccc3c2=O)cc1	.	-1.5%	.	.	.	.
COc1cccc2c1OCCCN(C(=O)C1COc3ccccc3C1)C2 (configuration not stated)	.	30.7%	.	.	.	.
CN(C)C[C@@H]1CN(C(=O)c2cccc(N3CCCC3=O)c2)C[C@@H]1CO	.	10.2%	.	.	.	.
CCOC(=O)N1CCN(CC(O)COc2ccccc2C(C)(C)C)CC1 (configuration not stated)	?	?	-2.0%	18.4µM*	14.1%	-6.7%
COc1ccccc1-n1c(CCC(=O)O)ccc1-c1ccccc1	-0.6%	0.0%	5.9%	15.0%	-9.4%	2.7%
O=C1Cc2cc(-c3csc(NC4CCCCC4)n3)cc3c2N1CCC3	.	11.2µM*	.	.	.	.
O=C(NC(=S)N(CC1CCC1)CC1CCCO1)c1cccc([N+](=O)[O-])c1 (configuration not stated)	?	-3.0%	-8.0%	?	56.2µM*	0.282µM*
O=Cc1s/c(=N\S(=O)(=O)c2ccccc2)n(CCCCl)c1Cl	0.517µM*	?	?	0.731µM*	5.01µM*	?
O=[N+]([O-])c1ccc(CSC2=NCCN2)cc1	20.6µM*	0.0%	9.9%	20.6µM*	-0.9%[1.91 µM]	-4.1%
CN(C)c1ncnc2scc(-c3ccc(Cl)cc3)c12	.	-19.4%	.	.	.	.
O=C(ONC1=NCCCCC1)c1c(F)cccc1F	16.4µM*	104.6%	?	?	?	-17.7%
CCOc1ccc(-n2cc(C(=O)Nc3cccc(Cl)c3)c3cc(OC)c(OC)cc3c2=O)cc1	-25.3%	-5.6%	?	-26.8%	-5.9%	-0.6%
COc1ccc(CC(N)c2csc(NC(=O)Nc3ccc(OC)cc3)n2)cc1 (configuration not stated)	20.6µM*	-26.1%	.	16.4µM*	.	.
SMILES	TDP1 cell CPT	ALOX12 inh	ELG1 repair inh	DT40 TDP1 no CPT	RORg inh	Gal4-VP16 FLuc
CCCCOc1ccc(-c2nnn(CC(=O)NCc3ccco3)n2)cc1	4.61µM*	1.0%	?	4.61µM*	24.6%	?
CCOC(=O)N1CCC(NC(=O)c2cnn(-c3ccc(C)cc3C)c2C2CCN(C(=O)OC(C)(C)C)CC2)CC1	-27.0%	-25.2%	.	-24.2%	.	.
CCOC(=O)c1c(NC(=O)COC(=O)CCOc2ccccc2C)sc(C(=O)NC)c1C	23.1µM*	-1.1%	?	?	.	.
COc1ccc(-c2noc([C@@H]3CCCN3C(=O)c3cc4ccccc4[nH]3)n2)cc1OC	.	36.1%	.	.	.	.
O=C(c1ccc(Cn2c(=S)[nH]c3cc4c(cc3c2=O)OCO4)cc1)N1CCN(c2ncccn2)CC1	.	.	7.3µM*	.	?	0.6%
COc1ccc(-c2c(-c3cc(OC)cc(OC)c3)n(C)c3ccc(-c4cnc(N)nc4)cc23)cc1	-25.9%	?	?	?	.	.
CN1CCN(CCCN2c3ccccc3Sc3ccccc32)CC1	?	.	.	?	-16.0%	-5.2%
OC(CNCC1(N2CCCCC2)CCCCC1)COc1ccc(Cl)cc1Cl (configuration not stated)	?	-7.4%	?	14.6µM*	2.7%	8.0%
CCn1c(=O)c(C(=O)Nc2ncccc2C)c(O)c2ccccc21	2.31µM*	1.1%	-26.3%	2.59µM*	-20.3%	-9.6%
Fc1ccc(-c2ccc3c(c2)C2CC3CCN2Cc2ccc3c(c2)OCO3)cc1 (configuration not stated)	?	-11.2%	.	16.4µM*	.	.
COc1ccccc1OCCNC(=O)c1cc(C2CC2)nc2c1cnn2C(C)C	?	28.9%	12.6µM*	?	.	.
CC(=O)NC(C)C(=O)NC(C)c1ccc(Cl)cc1 (configuration not stated)	.	8.2%	.	.	.	.
CC(=O)Nc1ccc(S(=O)(=O)N2CCN=C2SCc2cccc(C)c2)cc1	?	i	-23.2%	?	?	-7.7%
O=C1/C(=C/c2cccs2)SC(=S)N1CCC(=O)N1CCCCC1CCO (configuration not stated)	?	?	?	?	?	11.2µM*
CCNC(=S)NNC(=O)c1cc(C)nc2ccccc12	2.2%	-10.9%	13.2%	10.4%	?	?
